Bioassay records from PubChem.
Only some compounds are listed: those with a hit (about 3.1% of all), similar ones and a draw of the others.
HSF-1 act = increases HSF-1 driven luciferase reporter signal; NIH3T3-HGL HSF-1 luciferase reporter, MG132, 8 h; 100% = twice DMSO control signal; 1.7% of 300,000 active; AID 504408; activation, % at 9 µM;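 active = mean replicate activation of at least 50% with a set share of replicates each reaching 50%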
HSP90 inh = inhibitors of HSP90 luciferase refolding in rabbit reticulocyte lysate. inhibition, % at 5.6 µM. 0.91% of 290,000 active. luciferase refolding luminescence, 3 h;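 active = inhibition above the screen-wide mean plus 3 SD, computed separately per campaign, cut at about 16% in these data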;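 note: inhibitors lower the luminescence because luciferase stays unfolded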
ARNT TACC3 PPI = disrupts binding between human ARNT and TACC3 | AlphaScreen His-ARNT PAS-B/GST-TACC3 binding, luminescence; TACC3 fragment carries E629A point mutation | inhibition, % at 9.99 µM | 0.66% of 390,000 active | Q9Y6A5;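 active = mean inhibition of replicates at least 50% and at least half of replicates each reaching 50%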
HIF activator = HIF pathway transcriptional activation; U2OS HRE-luciferase reporter, luminescence; normalized: DMSO 0%, desferrioxamine 100%; activation, % at 7.5 µM (by protocol); 0.32% of 300,000 active; AID 1910;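 active = mean activation of at least 10% of the iron chelator positive control signal, with at least half of replicates also reaching 10%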
HSF1 inhib = HSF1 inhibition. 0.77% of 300,000 active. NIH3T3-HGL HSE-luciferase, MG132-induced, luminescence 8 h; stronger effect = lower value. activity change, negative = inhibition, % at 7.5 µM (by protocol);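 active = more than half of replicate wells show activity change below -50%, luminescence cut by over half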;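 note: luciferase reports HSF-1 transcriptional activity via heat shock element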
Of the large screens only hits and unclear results are named; the others gave an inactive call.

C[C@H](CO)N1C[C@H](C)[C@H](CN(C)S(=O)(=O)c2cn(C)cn2)OCCCC[C@H](C)Oc2ccc(NS(=O)(=O)c3cccs3)cc2C1=O	none (no result: HSF-1 act, HSP90 inh, HIF activator, HSF1 inhib)
O=C(Nc1nc2c(s1)CCc1ccccc1-2)c1cccs1	HSF-1 act 57.5
Fc1ccccc1N1CCN(c2cnc3ccccc3n2)CC1	HSF-1 act 62.4
C[C@@H]1CN([C@@H](C)CO)C(=O)Cc2cc(NS(=O)(=O)c3ccccc3)ccc2O[C@@H]1CN(C)Cc1ccc2c(c1)OCO2	none (no result: HSF-1 act, HSP90 inh, HIF activator, HSF1 inhib)
C/C(=N\NC(=O)c1c(C)nc2ccccn12)c1ccc(O)cc1O	HIF activator 13
CC(C)(C)NC(=O)CCN(/N=C/c1ccncc1)C1=NS(=O)(=O)c2ccccc21	ARNT TACC3 PPI 63
COc1ccccc1S(=O)(=O)N[C@H]1C=C[C@@H](CC(=O)NCc2cccc(F)c2)O[C@H]1CO	none (no result: HSF-1 act, HSP90 inh, HIF activator, HSF1 inhib)
Cc1cc(/C([O-])=C(/C(=S)Nc2ccc(F)cc2)[n+]2ccccc2)c(C)n1-c1ccc(F)cc1	ARNT TACC3 PPI 47.5
CS(=O)(=O)c1ncc(Cl)c(C(=O)Nc2ccc(OC(F)F)cc2)n1	HSF1 inhib -91
O=C(CCCCCN1C(=O)c2ccccc2C1=O)Nc1ccc2c(c1)OCCO2	HIF activator inconclusive
C[C@@H]1CCCCO[C@H](CN(C)C(=O)C2CCCCC2)[C@@H](C)CN([C@@H](C)CO)C(=O)c2cc(NC(=O)C3CCCCC3)ccc2O1	none (no result: HSF-1 act, HSP90 inh, HIF activator, HSF1 inhib)
COc1ccc(NC(=O)C(=O)NNC(=O)c2ccc(Cl)cc2Cl)cc1	HIF activator 512
COCCNC(=O)C[C@@H]1C=C[C@H](NS(=O)(=O)c2ccc(C)cc2)[C@H](CO)O1	none (no result: HSF-1 act, HSP90 inh, HIF activator, HSF1 inhib)
C[C@@H]1CN([C@@H](C)CO)C(=O)Cc2cc(NC(=O)Cc3ccccc3)ccc2O[C@H]1CN(C)S(=O)(=O)c1ccccc1	none (no result: HSF-1 act, HSP90 inh, HIF activator, HSF1 inhib)
CCN(CC)c1ccc(CNc2nc3ccccc3n2CCN2CCOCC2)cc1	HSF1 inhib -60
O=C(C[C@@H]1C=C[C@H](NC(=O)c2ccncc2)[C@@H](CO)O1)Nc1ccc(-c2ccccc2)cc1	none (no result: HSF-1 act, HSP90 inh, HIF activator, HSF1 inhib)
Cc1[nH][nH]c(=O)c1C(c1cc(Br)ccc1O)c1c(C)[nH][nH]c1=O	ARNT TACC3 PPI active
CCC(=O)n1nc(NCc2ccc(OC)c(OC)c2)nc1NCc1ccc(OC)c(OC)c1	HIF activator 226.9
O=C(Nc1ccccc1C(=O)O)c1ccc(NC(=O)C2CC2)cc1	none
Oc1nc(Nc2ccccc2)sc1/C=C1\C=Nc2ccccc21	HSF-1 act 101.1
Cc1ccc(S(=O)(=O)Nc2ccc3c(c2)C(=O)N([C@@H](C)CO)C[C@@H](C)[C@H](CN(C)C(=O)NC2CCCCC2)OCCCC[C@H](C)O3)cc1	none (no result: HSF-1 act, HSP90 inh, HIF activator, HSF1 inhib)
COc1ccc(-c2nc3ccccc3c(=O)o2)cc1OC	none
COc1ccc(S(=O)(=O)N2C[C@@H](O)COC[C@@H]3O[C@@H](CC(=O)NCCCN4CCOCC4)CC[C@H]32)cc1	none (no result: HSF-1 act, HSP90 inh, HIF activator, HSF1 inhib)
Cc1ccc(S(=O)(=O)NC2c3cccc4cccc(c34)C2Sc2nncn2C)cc1 (stereo not given)	HSF-1 act 66.8
COc1cccc(NC(=O)N[C@@H]2CC[C@H](CC(=O)N3CCCCC3)O[C@@H]2CO)c1	none (no result: HSF-1 act, HSP90 inh, HIF activator, HSF1 inhib)
C=CCn1c(=O)c2c3c(sc2n2c(Nc4ccccc4)nnc12)CCCC3	HSF-1 act 68 (no result: ARNT TACC3 PPI)
CC(C)C#Cc1cnc2c(c1)C(=O)N([C@H](C)CO)C[C@H](C)[C@H](CN(C)C(=O)C1CCC1)O2	none (no result: HSF-1 act, HSP90 inh, HIF activator, HSF1 inhib)
Cc1cc(/C=C(/C#N)c2cccc(Cl)c2)c(C)n1C	HSF-1 act 67 (no result: ARNT TACC3 PPI)
O=C1C=C(Nc2ccccc2O)c2ccccc2C1=O	HSF-1 act 83.9
C[C@@H]1CN([C@@H](C)CO)C(=O)Cc2cc(NC(=O)Nc3ccc4c(c3)OCO4)ccc2O[C@H]1CN(C)S(=O)(=O)c1cccs1	none (no result: HSF-1 act, HSP90 inh, HIF activator, HSF1 inhib)
N#CC1=C(N)Oc2cc(N)ccc2C1c1ccccc1Cl (stereo not given)	HSF1 inhib -61.4
C/C(=N\Nc1nc2ccccc2[nH]1)c1ccc2c(c1)OCO2	none (no result: ARNT TACC3 PPI)
CCc1ccccc1NC1=NCC(=O)N1C1CCCCC1	HSF-1 act 59
COCCn1c(C)cc(C(=O)COC(=O)c2ccc(-n3nc(C)cc3C)cc2)c1C	HSF-1 act 60.4
CC(=O)Nc1c([N+](=O)[O-])cc(C)c(Cl)c1[N+](=O)[O-]	HIF activator 12.8 (no result: ARNT TACC3 PPI)
O=C(Nc1ccccc1O)c1ccc(NC(=O)C2CC2)cc1	HIF activator 57.8
O=C(Nc1ccc(S(=O)(=O)Nc2nccs2)cc1)c1cccc(N2C(=O)c3ccccc3C2=O)c1	none
Cc1ccc(OCc2nc(-c3ccccc3)no2)c(C)c1	HSF-1 act 109
COc1cccc(/C=N/Nc2nc3ccccc3[nH]2)c1OC	none
CCOc1ccc(-n2cc(-c3ccc(OC)c(OC)c3)[nH]c2=S)cc1	HSF-1 act 55
CCCN1C[C@H](C)[C@H](OC)CN(C)C(=O)c2ccc(NS(=O)(=O)c3ccccc3)cc2OC[C@@H]1C	none (no result: HSF-1 act, HSP90 inh, HIF activator, HSF1 inhib)
C/C=C/c1ccc2c(c1)O[C@H](CN(C)Cc1cccc(F)c1)[C@@H](C)CN([C@H](C)CO)S2(=O)=O	none (no result: HSF-1 act, HSP90 inh, HIF activator, HSF1 inhib)
CC1CN(C(=O)c2ccc(COc3ccc(C(C)C)cc3)o2)CC(C)O1 (stereo not given)	HSF-1 act 59.6
CC1(C)CC(NC(=O)COc2ccc(Br)cc2Cl)CC(C)(C)N1	none
CCc1ccc(C2NC(C(=O)O)CS2)cc1 (stereo not given)	none (no result: HSF-1 act, ARNT TACC3 PPI, HIF activator, HSF1 inhib)
Clc1ccc(-c2cn3c(n2)-c2ccccc2C3)cc1Cl	HSF-1 act 53
C/C=C/c1cnc2c(c1)C(=O)N([C@H](C)CO)C[C@H](C)[C@H](CN(C)Cc1ccc3c(c1)OCO3)O2	none (no result: HSF-1 act, HSP90 inh, HIF activator, HSF1 inhib)
Clc1ccccc1OCCCOc1cccc2cccnc12	HSF-1 act 106
Cc1cc(/C=N/NC(=O)c2ccncc2)c(C)n1-c1ccccc1	none
C[C@@H]1CN([C@H](C)CO)C(=O)c2cc(-c3ccncc3)cnc2O[C@H]1CN(C)C(=O)NC1CCCC1	none (no result: HSF-1 act, HSP90 inh, HIF activator, HSF1 inhib)
Cn1c(NC(=O)/C=C/c2ccc(Cl)c(Cl)c2)cc(=O)n(C)c1=O	HSF-1 act 55.5
O=C(C[C@@H]1C=C[C@H](NC(=O)Cc2ccccn2)[C@@H](CO)O1)NCCc1ccncc1	ARNT TACC3 PPI 47 (no result: HSF-1 act, HSP90 inh, HIF activator, HSF1 inhib)
C[C@H](NC(=O)C[C@H]1C[C@H]2c3cc(NC(=O)Cc4ccncc4)ccc3O[C@H]2[C@@H](CO)O1)c1ccccc1	none (no result: HSF-1 act, HSP90 inh, HIF activator, HSF1 inhib)
Cc1ccc(C(=O)N/C(=C\c2ccc(-c3ccc(Br)cc3)o2)C(=O)NCCCN(C)C)cc1	HSF1 inhib -97
O=C(N/N=C/c1cn(-c2cccs2)nc1-c1ccccc1)c1ccccc1Cl	HSF-1 act 59
O=C(CCNc1ccc(F)cc1)c1cc2ccccc2o1	none
COc1cc(/C=C/C(=O)c2c(O)ccc3c(C)cc(=O)oc23)ccc1O	HSF-1 act 113.2
COCC#Cc1ccc2c(c1)O[C@@H](CN(C)S(=O)(=O)c1cccc(OC)c1)[C@@H](C)CN([C@H](C)CO)S2(=O)=O	none (no result: HSF-1 act, HSP90 inh, HIF activator, HSF1 inhib)
Cc1cccc(CSc2nnc(-c3ccccn3)n2N)c1	ARNT TACC3 PPI 45
